# Over roughly 33,000 sequences, “E-score (-0.5 to 0.5)” has its median near -0.01; the highest 2% begin near 0.26. The list comes from a sample in which the highest values are over-represented; it also holds similar and randomly drawn sequences.
# Biological target: Ste12 (UniProt P13574)
# Assay: PBM E-score (8-mer binding enrichment) (E-score (-0.5 to 0.5)); higher = stronger / more preferred TF binding
# Details: protein concentration: 200 nM; construct: GST-DNA-binding domain
# Method in brief: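 Bound GST-tagged yeast transcription factors, applied at about 100-200 nM to double-stranded universal all-10-mer Agilent arrays, were detected with fluorescent anti-GST. Scans were normalised with masliner. A modified Wilcoxon-Mann-Whitney statistic, the E-score, was assigned to each ungapped eight-base word pooled with its reverse complement by the Universal PBM Analysis Suite.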
# Chain of UniProt P13574 (P13574 whole entry): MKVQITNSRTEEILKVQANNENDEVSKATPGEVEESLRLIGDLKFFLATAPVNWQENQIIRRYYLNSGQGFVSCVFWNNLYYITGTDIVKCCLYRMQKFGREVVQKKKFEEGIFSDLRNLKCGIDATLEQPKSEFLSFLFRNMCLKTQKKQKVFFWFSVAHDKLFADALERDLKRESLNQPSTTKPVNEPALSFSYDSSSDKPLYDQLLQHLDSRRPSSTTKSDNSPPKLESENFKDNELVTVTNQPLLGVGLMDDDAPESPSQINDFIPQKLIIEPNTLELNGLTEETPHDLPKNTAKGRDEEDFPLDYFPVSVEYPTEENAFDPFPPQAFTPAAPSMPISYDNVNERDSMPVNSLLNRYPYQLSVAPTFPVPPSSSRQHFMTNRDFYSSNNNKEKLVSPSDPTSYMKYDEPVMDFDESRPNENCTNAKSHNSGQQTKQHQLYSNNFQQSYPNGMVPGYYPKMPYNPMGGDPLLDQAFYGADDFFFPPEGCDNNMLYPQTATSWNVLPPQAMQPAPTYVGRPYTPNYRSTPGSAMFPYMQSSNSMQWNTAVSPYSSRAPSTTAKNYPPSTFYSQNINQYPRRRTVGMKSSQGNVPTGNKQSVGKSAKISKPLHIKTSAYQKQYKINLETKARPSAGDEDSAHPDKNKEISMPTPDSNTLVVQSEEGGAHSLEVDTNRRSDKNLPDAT
row,Sequence,PBM E-score
1,AAAGAAAA,0.351
2,GGAAAATA,0.255
3,GCACCAGC,-0.101
4,AAACTGTT,0.162
5,CCGTTTCA,0.46
6,ATCAACTG,-0.112
7,ATGTTGCG,0.139
8,GCACTCCA,-0.161
9,GTCCAAAC,0.0248
10,CAACGCGG,-0.0344
11,GACTGTAA,-0.0138
12,CCGAAAAA,0.269
13,GAGTTGGA,0.0912
14,ACGAAAAG,0.16
15,GAAACGAC,0.317
16,ACGGCATG,-0.107
17,CCCGTTTA,0.0626
18,CGCTCCAG,0.0315
19,CGGAAAAG,0.0439
20,AAGATCAC,-0.0426
21,GGGAAAAA,0.272
22,ATCTGAAA,0.364
23,TGTTAAAA,0.168
24,AATGTTTG,0.0124
25,TATGAAGA,0.0389

row,Sequence,PBM E-score
1,CAGATCAA,0.00349
2,CACGAAAC,0.266
3,TTCAAAAA,0.298
4,CCCGCCCG,0.233
5,GAGTAAGC,-0.0348
6,ACCAAAGA,0.158
7,ATAACCAG,-0.0264
8,ATGAAAGA,0.184
9,ATTAAAAG,0.137
10,ACGTTGGC,-0.0145
11,CAAAAATA,0.346
12,ACGTCAAA,0.0313
13,AAATCTGC,0.0398
14,GCCCTCGA,-0.216
15,TAGTGAAA,0.324
16,TATGGTCA,-0.0454
17,GCGTCCAA,-0.13
18,GACTCTGC,-0.0845
19,AGCCGGCG,0.106
20,CCCGCACA,0.023
21,AACGCTTA,-0.0484
22,GGGTTTAA,0.215
23,GCAATATA,0.149
24,TATAAAGA,0.0307
25,AATCTCAT,0.165

row,Sequence,PBM E-score
1,AACATAGA,0.287
2,GCTGAAAA,0.17
3,ACCTTATG,0.0329
4,CAAAAAAA,0.352
5,AAACCGCC,0.212
6,CGTTTCCA,0.301
7,CCCGAGTC,0.0359
8,CGAACGAC,-0.034
9,CAACACGC,-0.247
10,ATCCGATA,0.063
11,CGCCAATA,0.036
12,CTGAAACC,0.47
13,AGTGTTTC,0.332
14,GATACAAA,0.134
15,ACAACTGA,0.293
16,ACGTTTCA,0.48
17,CTGTTGGA,0.0959
18,GCCTGAAA,0.273
19,ATATTAAT,0.298
20,AAACGTTG,0.111
21,ACATCCCC,0.321
22,AAAACATT,0.28
23,CGTGATCA,-0.00817
24,CATTTTTA,0.0631
25,AACAAATA,0.341

row,Sequence,PBM E-score
1,ATCGAAAC,0.324
2,AAAGTTGA,0.111
3,CCCTCCCA,0.33
4,AACAACGC,0.111
5,TTAAACAA,0.123
6,GGTGGGTA,0.0601
7,ATTTCACA,0.205
8,AGACAAGC,-0.0877
9,ATACATAC,0.134
10,AAACATGT,0.301
11,AGCCTTAT,0.0824
12,AGTTTTAT,0.275
13,CCCGAAAC,0.303
14,GGAGTAGA,-0.0759
15,GGTTTTGA,0.111
16,CGATTAAA,0.073
17,CACTTTAA,0.159
18,ACTCGAAT,-0.144
19,GAGATCTC,-0.14
20,GAAACGTC,0.303
21,CCAAACCC,0.194
22,CTGTTTAA,0.22
23,GGATGAAC,-0.196
24,ATCGAGTA,-0.0649
25,ATACACAA,0.283

row,Sequence,PBM E-score
1,ATAGACTC,-0.133
2,CCGCGCGG,0.321
3,TCGAAACA,0.395
4,CACCTAAA,0.0511
5,ATAAAACG,0.37
6,TTGGAAAA,0.177
7,AATTTTAT,0.217
8,AAATAGAC,-0.0352
9,CATGATCA,0.0535
10,ACATCTGA,-0.24
11,AAATCCGG,0.0201
12,TAGTGACA,-0.0814
13,GGTTTGAA,0.297
14,CGGTTTAA,0.00247
15,ATAATTAA,0.276
16,AACGTGGT,-0.0847
17,AAATTAAA,0.206
18,CTGATACC,0.0308
19,CCCCCGCC,-0.0801
20,AACTTAAA,0.186
21,AAAATCTC,0.119
22,ACCTGCAA,-0.0499
23,GTGTACAC,-0.224
24,AAATTTCA,0.0583
25,ATGAAACG,0.484

row,Sequence,PBM E-score
1,AAAGTGCG,0.0163
2,TAGAAAAA,0.0605
3,AAGGTTTC,0.148
4,AGAAAACG,0.0569
5,AAATTGTA,0.048
6,GACTCTAA,0.115
7,ACCGCCCT,-0.00709
8,GATCAAGC,-0.0184
9,ATATTTTA,0.235
10,AAATGCAC,-0.00999
11,AACAATAG,0.0913
12,TAAAATAA,0.269
13,CCGCGGCC,0.174
14,ATATTAAC,0.285
15,CTGAAAAC,0.0248
16,CCGCGCGC,0.24
17,CTCACCAC,-0.168
18,CCTAGAGC,-0.189
19,CAGGTTTC,0.361
20,CGCCCACC,0.139
21,AACGATCG,0.0136
22,CAATCCCA,-0.0795
23,GAATTAAC,0.00892
24,CGTGTTGC,0.0401
25,ACTCTGCT,-0.0783

row,Sequence,PBM E-score
1,AATTAATT,0.254
2,CATTTCAC,0.099
3,CCATTTCG,-0.219
4,GACTTGCC,-0.305
5,CAACATGA,0.0787
6,AATTTTAC,0.251
7,GCCTGAAC,-0.209
8,CTAAAAAG,0.218
9,TCGAAAAA,0.238
10,AGAAAGTA,0.138
11,CCGTTGCC,-0.253
12,AAAAGAAG,0.072
13,ACAGCTCG,-0.157
14,ACTGTTTC,0.289
15,CGGGGGAA,0.0885
16,CCTTTTAC,0.178
17,ATGCTCCA,0.0506
18,CGGCGAAC,0.0131
19,GATCCCCA,0.0544
20,TCCGATCA,0.0466
21,CACGTTTA,-0.00355
22,TACTTCCA,0.0198
23,GAGCGAGC,-0.00859
24,GGCACTTA,-0.157
25,AATTTTGG,0.104

row,Sequence,PBM E-score
1,AACACGAC,-0.104
2,ATGTTCAC,0.0173
3,CGGGGAAA,0.272
4,CAATATAC,0.116
5,AAACACTT,0.12
6,ACCCACCA,0.0136
7,ATATTTAC,0.219
8,ATCTTATA,0.0647
9,AGCACAAT,-0.16
10,TCCCGCAA,0.18
11,CTTTGACA,-0.0728
12,ACTTCCCT,-0.0919
13,CCAATAAA,0.148
14,TAACAATA,0.239
15,ACGCTTGC,-0.116
16,GGACAGGA,-0.152
17,CCCTTAGC,-0.0617
18,AAGAGCTC,-0.0902
19,CAGTTAGC,-0.218
20,AGATCCCG,0.0252
21,GGTTTTTA,0.166
22,ACGGAGGC,-0.187
23,CTTTGTTA,0.219
24,ACCCTCCT,-0.00559
25,AGTATATG,0.143

row,Sequence,PBM E-score
1,ACTGTTTA,0.165
2,AGCTGAAA,0.264
3,GTTAAAAC,0.174
4,AATGAAAT,0.231
5,CTGGTTTC,0.244
6,AAAATTTT,0.311
7,AATGGGCT,-0.092
8,ATATAAAG,0.171
9,AATTCATG,0.255
10,CCTGTTTA,0.0871
11,CGAAGCCC,-0.192
12,CACTTAAA,0.287
13,ACAGAAGG,-0.173
14,AAGAAACG,0.148
15,CCGGCTCC,-0.0246
16,GAAACGGA,0.343
17,GGGAGAAC,-0.0492
18,AACGCACT,-0.0209
19,GCGCCGGA,-0.0097
